# Test results: PubChem BioAssay AID624417 (National Center for Advancing Translational Sciences (NCATS), 2012)
# Hit rate of the full screen: of about 410,000 compounds, about 6,400 (1.6%) were called active. Inconclusive results (about 20%) are left out. What follows is part of a selection rich in actives, with near analogues and random picks from the rest. Unmarked numbers belong to inactive results. Calls follow the shape of the dose curve; as a rule, active = well fitted inhibition curve with a large enough effect; inconclusive = small, poorly fitted or top-dose-only effect; inactive = no such curve, though single readings can be large or run the other way.
# Molecular target: Glucagon-like peptide 1 receptor (Homo sapiens) (UniProt P43220)
# Sequence (P43220 whole entry, looked up): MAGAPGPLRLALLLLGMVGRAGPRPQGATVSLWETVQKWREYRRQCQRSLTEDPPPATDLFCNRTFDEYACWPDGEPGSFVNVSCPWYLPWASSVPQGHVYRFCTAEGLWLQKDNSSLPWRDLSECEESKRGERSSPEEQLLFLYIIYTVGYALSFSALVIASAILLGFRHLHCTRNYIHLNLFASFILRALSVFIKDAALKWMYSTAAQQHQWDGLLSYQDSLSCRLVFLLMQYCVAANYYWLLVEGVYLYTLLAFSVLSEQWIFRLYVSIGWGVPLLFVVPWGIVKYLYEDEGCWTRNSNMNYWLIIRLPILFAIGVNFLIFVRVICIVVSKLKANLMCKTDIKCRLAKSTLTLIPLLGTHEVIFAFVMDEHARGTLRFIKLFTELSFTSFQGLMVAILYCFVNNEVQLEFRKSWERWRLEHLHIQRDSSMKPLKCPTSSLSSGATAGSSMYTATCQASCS
# Experiment: qHTS of GLP-1 Receptor Inverse Agonists (Inhibition Mode); also: nearly all actives have a fitted effect of over 55% in size
# Conditions: HEK293 GLP-1R CRE-luciferase, luminescence, 24 h; series mostly up to 38.3 µM; activity change, negative = inhibition: at the top concentration
# From the text: The overall goal of this project was to develop a novel assay for discovering small molecule ligands for class B1 G protein-coupled receptors (GPCRs). Very few agonists (or inverse agonists in inhibition mode) with generally weak activity for this entire group of physiologically important receptors are known to date. To establish proof-of-principle that this critical bottleneck can be overcome with a suitable screening approach, our studies focused on the class B1 receptor for glucagon-like peptide-1 (GLP-1R), a potential therapeutic target for diabetes and neurodegenerative disease. The assay was developed using a cell-based functional readout. Toward this goal, stably transfected HEK293 cell clones were established that co-express (i) a cAMP-responsive luciferase reporter gene, and (ii) constitutively active GLP-1R that upon ligand interaction inhibit (inverse agonists) the luciferase activity. In addition, two control cell lines were developed: (i) one that express only the cAMP-responsive reporter gene to enable initial exclusion of GLP-1R independent effects of candidate probes; and (ii) one with the reported gene cloned with another constitutively active orphan receptor GPR119 to enable exclusion of GLP-1R independent inhibitor effects of candidate inverse agonists. To that end, this assay was optimized for 1536-well format and screened against the MLSMR. […] NIH Molecular Libraries Probe Production Network [MLPCN] NIH Chemical Genomics Center [NCGC] Grant: NS064851 PI Name: Martin Beinborn, Tufts Medical Center
# Six ul of cell suspension (200 cells/uL in DMEM + 10% Nu serum + 1% pen-strep) is dispensed in a white solid 1536-well plate. The plates are incubated for 12 hours at 37 deg C at 5% CO2 followed by addition of 23 nL compounds. After 24 hr incubation at 37 deg C and 5% CO2, 3 uL of luciferase assay detection reagent is added. A luminescence read is obtained on the PerkinElmer Viewlux after 12 min incubation at room temperature.
# % is scaled to controls: 0 for no effect and ±100 for the full control effect; potency is read from the fitted curve at half-maximal effect.
SMILES,Potency,"activity change, negative = inhibition"
S=C(NCCc1ccccc1)N1Cc2cc(N3CCOCC3)ccc2-n2nncc2C1,,19.2%
COc1cccc(-c2nc3ccc(N4CCN(C)CC4)cc3[nH]2)c1,1.12 µM (active),
Cn1cc(/C=C/c2nc3ccccc3c(=O)n2-c2ccccc2)c2ccccc21,,-25.5%
CC1CC=CCC12C(=O)NC(=S)NC2=O (stereo not given),,2.41%
O=C(CN1CCCCC1)Nc1ccc(Br)cc1C(=O)c1ccccc1Cl,10 µM [GLP-1R form is constitutively active] (active),
O=C1C2CCN(CC2)C1(CO)CO,,10.6%
O=C(CCN1CCCCC1)NCC(=O)Nc1ccc(Br)cc1C(=O)c1ccccc1,,0%
CC(C)CN1Cc2cc(N3CCCCC3)ccc2-n2nncc2C1,,4.71%
C[C@]12CCC3C(CC[C@H]4[C@H](O)[C@H](O)CC[C@]34C)C1CC[C@@H]2O (stereo not given in full),,31.4%
O=P(OC1=CCCCC1)(c1ccccc1)c1ccccc1,,-26.9%
COc1ccc(NC(=O)c2cn(CCC#N)nc2-c2ccc([N+](=O)[O-])cc2)cc1,,5.82%
COc1ccc(C2CC(c3cccs3)=NN2c2nc(C)c(C(C)=O)s2)cc1OC (stereo not given),,"20.9% [at 38.3 µM, GLP-1R form is constitutively active]"
Cc1ccsc1C(=O)C1CCCN(Cc2ccc(O)cc2)C1 (stereo not given),,-8.89%
C=C(C)C1(CCCC)C(=O)NC(=S)NC1=O,,2.43%
CCOc1ccc(CC(=O)NCCc2csc3nc(-c4ccccc4F)nn23)cc1,,"53.9% [at 38.3 µM, GLP-1R form is constitutively active]"
COc1cc(C(=O)N2Cc3ccc(Br)cc3-n3nncc3C2)cc(OC)c1OC,,29.4%
COC(=O)C1=C(c2ccccc2OCc2ccccc2)C[C@@H]2CC[C@H]1N2C(=O)NCc1ccc(OC)cc1,,-8.58%
CCC(C)(O)C(=O)OC1C(=O)OC2CC3C(C)=CC(=O)C(O)C3(C)C3C4(O)OCC23C1C(C)C4O (stereo not given),,-71.9%
COC(=O)C1=C(c2ccc(OCc3ccccc3)cc2)C[C@@H]2CC[C@H]1N2C(=O)NCc1cccc(F)c1,4.47 µM (active),
C[C@]12CCCCC1=CC(=O)C1C2CC[C@@]2(C)C1C[C@@H](F)[C@@H]2O (stereo not given in full),,8.19%
COC1=CC=C2[C@H]3Cc4ccc(OC)c5c4[C@@]2(CCN3C)C1O5 (stereo not given in full),,0.902%
O=C(COC(=O)c1ccccc1)Nc1ccc(Cl)cc1C(=O)c1ccccc1,,16.5%
CC1C(=O)OC2CCN3CC=C(COC(=O)C(C)(O)C1(C)O)C23 (stereo not given),,-20%
O=C(C1CCN(S(=O)(=O)c2ccc(Br)s2)CC1)N1CCN(c2ccccc2)CC1,,"15.4% [at 38.3 µM, GLP-1R form is constitutively active]"
COC(=O)C1=C(c2ccc(F)cc2OCc2ccccc2)C[C@@H]2CC[C@H]1N2C(=O)NCc1ccc(Cl)cc1,,9.06%
O=Cc1cn(Cc2ccc(F)cc2Cl)c2ccccc12,10 µM (active),
Cc1ccc(S(=O)(=O)N(C)c2ccc(C(=O)NCC3(N(C)C)CCCCC3)cc2)cc1,3.16 µM [GLP-1R form is constitutively active] (active),

SMILES,Potency,"activity change, negative = inhibition"
COC1C(O)C(C)OC(OC2CCC3(C=O)C(CCC4C3CCC3(C)C(C5=CC(=O)OC5)CCC43O)C2)C1O (stereo not given),,-95.1%
COC(=O)C1=C(c2ccc(-c3ccccc3)c(F)c2)C[C@@H]2CC[C@H]1N2C(=O)NCc1ccc(F)cc1,,-3.76%
O=C1NCN(c2ccccc2)C12CCN(C(c1cccs1)c1nnnn1C1CCCCC1)CC2 (stereo not given),,-19.9%
O=c1c2ccccc2nc(/C=C/c2ccco2)n1-c1ccccc1O,11.2 µM (active),
CC(=O)c1ccc(-c2ccc(Cn3c(C)nc4cc(N)c(C)nc43)cc2)cc1,,"52.8% [at 38.3 µM, GLP-1R form is constitutively active]"
COc1ccc(C(=O)C2CCCN(Cc3ccc(C)s3)C2)cc1OC (stereo not given),,-22.3%
COc1cccc(C(=O)Nc2ccc(-c3cc(C(F)(F)F)nn3-c3ccccc3)cc2)c1,7.94 µM [GLP-1R form is constitutively active] (active),
Clc1ccc(Cl)c(Oc2ccc(Oc3nc(Cl)ccc3Cl)cc2)n1,,"42% [at 38.3 µM, GLP-1R form is constitutively active]"
C[C@H]1CN([C@@H](C)CO)C(=O)CCCn2nncc2CO[C@H]1CN(C)C(=O)Oc1cccc2ccccc12,,12.5%
CC12CCC(O)CC1CCC1C2CCC2(C)C(C(=O)CC(O)C(F)(F)F)CCC12 (stereo not given),,-25.5%
CC1CNCCN1c1ccc(Cl)cc1 (stereo not given),,-15.4%
CC(=O)NCC1=C(c2ccc3ccccc3c2)C[C@@H]2CC[C@H]1N2Cc1ccco1,,-25.4%
C[C@H]1CN([C@@H](C)CO)C(=O)CCCn2nncc2CO[C@H]1CN(C)C(=O)Oc1ccccc1,,1.58%
CCn1cc(CN2CCCC(C(=O)c3cccc(C(F)(F)F)c3)C2)cn1 (stereo not given),,-9.71%
Oc1ccc2c3c1OC1[C@H](O)CC[C@@]4(O)[C@@H](C2)N(CC2CC2)CC[C@]314 (stereo not given in full),inactive,
CC1=C(C(=O)Nc2ccccc2)S(=O)(=O)CCO1,10 µM (active),
c1ccc(N2Cc3ccccc3-n3nncc3C2)nc1,,12.7%
Cc1nc2ccc(N3CCN(C)CC3)cc2nc1C,,14.2%
CC(=O)C1(O)CCC2C3CCC4=C(Cl)C(=O)CCC4(C)C3CCC21C (stereo not given),,-1.41%
CC(=O)Nc1cc(-c2cccc(CO)c2)cn2c(-c3cccc(C(F)(F)F)c3)cnc12,,"33.2% [at 38.3 µM, GLP-1R form is constitutively active]"
CCOC(=O)CNC(=O)N1Cc2cc(N3CCCCC3)ccc2-n2nncc2C1,,23.3%
COC(=O)C[C@H]1CC[C@H]2NC[C@@H](O)COC[C@@H]2O1,,4.27%
COC(=O)C1=C(c2cccc(OCc3ccccc3)c2)C[C@@H]2CC[C@H]1N2C(=O)NCc1ccc(Br)cc1,12.6 µM (active),
CC=C(C)C(=O)OC1CCN2CC=C(COC(=O)C(O)(C(C)OC)C(C)(C)O)C12 (stereo not given),,1.04%
CCC1(CC(C)c2ccccc2)C(=O)NC(=O)NC1=O (stereo not given),,12.3%
CCN1C(=O)NC(=O)C2(CCCC2)C1=O,,18.7%
CCC(=O)OC(Cc1ccccc1)(c1ccccc1)C(C)CN(C)C (stereo not given),,-4.67%

SMILES,Potency,"activity change, negative = inhibition"
CC12CCC3C(CCC4CC(=O)CCC43C)C1CC(=NO)C2=O (stereo not given),,6.88%
CC1=C(C(=O)Nc2ccccc2)SCCO1,,9.26%
COc1ccc(NC(=O)N2Cc3ccccc3-n3nncc3C2)cc1,,17.6%
O=C1NC(=O)C(CCOc2ccccc2)(CCc2ccccc2)C(=O)N1,,-13%
CCOC(=O)C1(Cc2ccc(Cl)cc2)CCN(C(C)CCn2cccn2)CC1 (stereo not given),7.94 µM [GLP-1R form is constitutively active] (active),
COC(=O)CN(CCCl)P1(=O)OCCCN1CCCl (stereo not given),,13.7%
O=C1NC(=O)C(Cc2ccccc2)C(=O)N1,,24.2%
CSCCC(c1nnnn1C(C)(C)C)N1CCC(n2c(=O)[nH]c3ccccc32)CC1 (stereo not given),,8.28%
Cc1ccc(CN2CCCC(C(=O)c3ccc4c(c3)OCO4)C2)cc1C (stereo not given),11.2 µM (active),
CCCCOc1ccc(C(=O)N2CC(=O)Nc3ccc(Br)cc3C2c2ccc(F)cc2)cc1 (stereo not given),10 µM [GLP-1R form is constitutively active] (active),
CCOC(=O)[C@]12Cc3ccccc3[C@H]1N(C1CCCCC1)C(=O)c1cc(OC)ccc12,5.62 µM (active),
CC1CCCN1CCC(C(N)=O)(c1ccccc1)c1ccccc1 (stereo not given),,1.28%
O=C1C2(Cl)C3(Cl)C4(Cl)C(Cl)(Cl)C5(Cl)C3(Cl)C1(Cl)C5(Cl)C24Cl (stereo not given),4.47 µM (active),
COc1cc(-n2c(=S)[nH]c3ccc(C)cc3c2=O)c(Cl)cc1Cl,12.6 µM (active),
COc1ccc(C2C=C(C)Oc3c2c(=O)oc2ccccc32)cc1OC (stereo not given),,18.2%
O=c1c2ccccc2[nH]c(=S)n1-c1cccc(Cl)c1,,-3.22%
CCOC(=O)c1cccc(C2=C(CNC(=O)c3ccncc3)[C@H]3CC[C@@H](C2)N3Cc2ccccc2)c1,,-13.7%
CC(=CCOc1ccc2ccc(=O)oc2c1)C1=CC(=O)C(C)(C)O1,2.24 µM (active),
Cc1ccc(OC(=O)N(C)C[C@@H]2OCc3cnnn3CCCC(=O)N([C@H](C)CO)C[C@@H]2C)cc1,,12.8%
COC(=O)C1=C(c2ccc(OCc3ccccc3)cc2)C[C@@H]2CC[C@H]1N2C(=O)NCc1ccc(Cl)cc1,,7.75%
COc1ccc(-c2nn(CCC#N)cc2C(=O)Nc2ccc(C(C)=O)cc2)cc1,,26.7%
CC1([N+](=O)[O-])COP(=O)(Nc2ccc(F)cc2)OC1 (stereo not given),,17.7%
O=c1c2ccccc2nc(CBr)n1-c1ccc(Cl)cc1,,9.46%
O=c1c2ccccc2nc(/C=C/c2ccc(F)cc2)n1-c1ccccc1O,,-19.7%
COc1ccc2c(c1)NP(=S)(c1ccccc1)N2 (stereo not given),,40.2%
O=C(NC1CCCCC1)N1Cc2cc(N3CCCCC3)ccc2-n2nncc2C1,,4.72%
